Compounds without any hit were thinned out: in the full panel of roughly 83,000, 20% have a hit.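 For each line, cells grew in 96-well plates with the test compound present at a single concentration for 48 hours.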 Values without a mark were called inactive. The source made the active and inactive calls. How the source made its calls: active means growth percent below 10; inactive means the rest.

Some test systems named below: HCT-15 colon; HT29 colon; SNB-75 CNS; SNB-19 CNS; U251 CNS; PC-3 prostate; SK-MEL-5 melanoma; UACC-62 melanoma; LOX IMVI melanoma; SK-MEL-28 melanoma; SK-MEL-2 melanoma; EKVX NSCLC; SN12C renal; UO-31 renal; TK-10 renal; ACHN renal; CAKI-1 renal; A498 renal; CCRF-CEM leukemia; MOLT-4 leukemia.
What all share (assay): NCI-60 one-dose screen, 48 h (100 = growth as untreated, 0 = no growth, -100 = all killed)
Settings in all cases: 10 µM unless noted

With `COc1ccc(C(=O)Nc2cccc(C3CC(=O)c4c(cc(OC)c(OC)c4OC)O3)c2)cc1` (stereo not given), the growth with HCT-15 colon was 13.3%; with HT29 colon, 6.28% (active); in the assay with SNB-75 CNS, -11.4% (active); with SNB-19 CNS, 18.3%; with U251 CNS it was 9.47% (active); in the assay with PC-3 prostate it was 20.4%. The growth in the assay with SK-MEL-5 melanoma is 9.7% (active); with UACC-62 melanoma, 25.5%; in the assay with LOX IMVI melanoma it was 26.1%; in the assay with SK-MEL-28 melanoma it was 56.3%; in the assay on SK-MEL-2 melanoma, -11.9% (active); with EKVX NSCLC it was 45%. The growth in the assay on SN12C renal is 31.2%; with UO-31 renal, 33.7%; in the assay on TK-10 renal, 40.3%; in the assay with ACHN renal, 40.8%; with CAKI-1 renal, 33.3%; with A498 renal, -2.96% (active). In addition, the growth with CCRF-CEM leukemia was 9.44% (active); in the assay on MOLT-4 leukemia, 14.3%.
In the case of `COc1cc2c(c(OC)c1OC)C(=O)CC(c1cccc(NC(=O)c3ccc(Br)cc3)c1)O2` (stereo not given), the growth in the assay on HCT-15 colon is 29.8%; in the assay with HT29 colon, 46%; with SNB-75 CNS it was 47.7%; in the assay on SNB-19 CNS, 64.6%; in the assay with U251 CNS, 42.2%; in the assay with PC-3 prostate, 20.9%. Further, the growth in the assay on SK-MEL-5 melanoma was 4.06% (active); in the assay on UACC-62 melanoma, 18.8%; with LOX IMVI melanoma, 43.3%; in the assay on SK-MEL-28 melanoma, 57%; in the assay on SK-MEL-2 melanoma it was 8.79% (active); with EKVX NSCLC it was 74.3%. The growth was 61.5% in the assay on SN12C renal; 34.9% in the assay on UO-31 renal; 61.7% with TK-10 renal; 52.4% in the assay with ACHN renal; 46.2% in the assay on CAKI-1 renal; 36.2% in the assay with A498 renal. Further, the growth in the assay with CCRF-CEM leukemia is 2.95% (active); in the assay with MOLT-4 leukemia, -11.5% (active).
Regarding `COc1ccc2cc(C(=O)c3coc4ccc(O)cc34)ccc2c1`, the growth in the assay with HCT-15 colon was 103%; in the assay with HT29 colon it was 95.6%; in the assay with SNB-75 CNS, 101%; in the assay with SNB-19 CNS it was 104%; with U251 CNS, 103%; in the assay with PC-3 prostate it was 95.5%. In addition, the growth in the assay on SK-MEL-5 melanoma was 99.5%; with UACC-62 melanoma, 98.7%; in the assay with LOX IMVI melanoma, 97.4%; with SK-MEL-28 melanoma, 111%; in the assay with SK-MEL-2 melanoma, 97%; with EKVX NSCLC, 103%. For the same molecule, the growth is 98.8% in the assay with SN12C renal; 68.4% with UO-31 renal; 103% in the assay with TK-10 renal; 107% in the assay with ACHN renal; 92.6% in the assay on CAKI-1 renal; 105% in the assay with A498 renal. The growth in the assay on CCRF-CEM leukemia is 56.4%; with MOLT-4 leukemia, 81.1%.
As to `COc1cc(-c2cc(-c3ccc(N(C)C)cc3)nc(N3CCC(O)CC3)c2C#N)cc(OC)c1OC`, the growth in the assay on HCT-15 colon was -41.1% (active); in the assay with HT29 colon, 2.08% (active); in the assay on SNB-75 CNS it was -17.2% (active); in the assay with SNB-19 CNS it was 30.2%; in the assay on U251 CNS, 12.9%; with PC-3 prostate it was 12.7%. Besides, the growth in the assay on SK-MEL-5 melanoma was -99% (active); with UACC-62 melanoma, -26.8% (active); with LOX IMVI melanoma, -0.767% (active); in the assay on SK-MEL-28 melanoma, -28.7% (active); in the assay with SK-MEL-2 melanoma, -54.2% (active); in the assay with EKVX NSCLC, 21.7%. The growth in the assay on SN12C renal is 26.4%; in the assay on UO-31 renal, -45.1% (active); in the assay with TK-10 renal it was 14.9%; with ACHN renal it was 15.1%; with CAKI-1 renal it was -22.6% (active); in the assay with A498 renal, 26.3%. For the same molecule, the values for the growth with CCRF-CEM leukemia and with MOLT-4 leukemia were 26.6% and 2.62% (active), respectively.
Regarding `COc1cc(/C=C\c2cc(/C=C\c3ccc(O)c(OC)c3)n(C(=O)COc3ccc(Cl)cc3Cl)n2)ccc1O`, the growth in the assay with HCT-15 colon is 9.52% (active); in the assay with HT29 colon, 2.93% (active); with SNB-75 CNS, 5.12% (active); in the assay on SNB-19 CNS it was 29%; with U251 CNS it was 16.3%; with PC-3 prostate, 10.2%. Also, the growth in the assay with SK-MEL-5 melanoma was -12.9% (active); in the assay on UACC-62 melanoma, 5.87% (active); in the assay with LOX IMVI melanoma, 3.79% (active); in the assay with SK-MEL-28 melanoma, 26.6%; in the assay on SK-MEL-2 melanoma, -4.36% (active); in the assay on EKVX NSCLC, 38.4%. Moreover, the growth in the assay on SN12C renal is 8.09% (active); with UO-31 renal it was 8.72% (active); in the assay on TK-10 renal, 20.5%; in the assay on ACHN renal, 18.7%; in the assay on CAKI-1 renal, 14.8%; with A498 renal it was 17.6%. Besides, the results for the growth in the assay with CCRF-CEM leukemia and in the assay with MOLT-4 leukemia were 4.35% (active) and -0.332% (active), respectively.
With `COc1ccc(C(=O)Nc2ncc(Cc3cccc(Cl)c3)s2)cc1OC`, the growth with HCT-15 colon is 23.4%; in the assay with HT29 colon, 9.89% (active); in the assay on SNB-75 CNS, 19.8%; with SNB-19 CNS, 34.2%; with U251 CNS, 28.4%; with PC-3 prostate it was 27.4%. In addition, the growth in the assay with SK-MEL-5 melanoma was -25.9% (active); with UACC-62 melanoma, 10.6%; with LOX IMVI melanoma, 7.25% (active); in the assay on SK-MEL-28 melanoma, 10.9%; in the assay with SK-MEL-2 melanoma it was 8.92% (active); with EKVX NSCLC, 34.1%. Moreover, the growth with SN12C renal is 39.9%; with UO-31 renal it was 31.2%; with TK-10 renal, 38.5%; in the assay on ACHN renal, 16.8%; in the assay on CAKI-1 renal, 12.8%; with A498 renal it was 0.53% (active). Besides, the growth with CCRF-CEM leukemia was 17.3%; with MOLT-4 leukemia, 29.2%.
For the molecule `COc1cccc([C@H]2c3[nH]c4ccccc4c3C[C@H]3C(=O)N(CCCCCCC(=O)NO)CC(=O)N23)c1`, the growth with HCT-15 colon was 105%; in the assay on HT29 colon, 56.7%; with SNB-75 CNS, 7.84% (active); in the assay on SNB-19 CNS, 68.4%; in the assay with U251 CNS, 61.5%; with PC-3 prostate, 42.5%. For the same molecule, the growth was 49.8% in the assay with SK-MEL-5 melanoma; 36.8% in the assay with UACC-62 melanoma; 49.4% in the assay with LOX IMVI melanoma; 43% in the assay with SK-MEL-28 melanoma; 60.1% with SK-MEL-2 melanoma; 82.6% with EKVX NSCLC. The growth was 62.8% in the assay on SN12C renal; 62.5% in the assay with UO-31 renal; 87.6% in the assay with TK-10 renal; 69.1% in the assay on ACHN renal; 75.1% in the assay on CAKI-1 renal; 75.6% with A498 renal. Besides, the growth in the assay on CCRF-CEM leukemia is 14%; with MOLT-4 leukemia it was 18.5%.
